# Assays:
# Experiment in all cases: DAPPL (digital affinity profiling via proximity ligation, sequencing); 10 mM Tris-HCl pH 7.5, 50 mM NaCl, 1 mM DTT, 4% glycerol, room temperature, 30 min; GST-TFs on glutathione beads, 16-mer random dsDNA library, 0.1% formaldehyde crosslink after washing; high values mean tight binding
# [1] = target: T1, FEV (Homo sapiens, UniProt Q99581 1-238); details: protein: recombinant; tags: N-terminal GST; dsDNA, one strand shown
# T1 sequence: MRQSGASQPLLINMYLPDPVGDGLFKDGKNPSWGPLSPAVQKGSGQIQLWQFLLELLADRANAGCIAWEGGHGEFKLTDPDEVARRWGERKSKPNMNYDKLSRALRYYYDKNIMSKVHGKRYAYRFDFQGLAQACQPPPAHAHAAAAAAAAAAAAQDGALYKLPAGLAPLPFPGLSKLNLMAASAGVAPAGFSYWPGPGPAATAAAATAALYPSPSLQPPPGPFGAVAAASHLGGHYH
# Outline: (§1)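 Binding signal is given per hexamer as its read frequency for a factor divided by its frequency in the tag-only sample. GST-fused human transcription factors were expressed in yeast, captured on glutathione beads, barcoded with DNA and pooled with that sample, then incubated with 200 nmole of a 16-mer random double-stranded DNA library in Tris/NaCl/DTT/glycerol buffer for 30 min at room temperature. The pools were then washed, crosslinked, proximity-ligated, amplified by PCR and sequenced on an Illumina NextSeq500.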
# [2] = target: ETV5 (Homo sapiens, UniProt P41161 1-510); details: protein: recombinant; tags: N-terminal GST; dsDNA, one strand shown
# Chain of ETV5 (P41161 whole entry): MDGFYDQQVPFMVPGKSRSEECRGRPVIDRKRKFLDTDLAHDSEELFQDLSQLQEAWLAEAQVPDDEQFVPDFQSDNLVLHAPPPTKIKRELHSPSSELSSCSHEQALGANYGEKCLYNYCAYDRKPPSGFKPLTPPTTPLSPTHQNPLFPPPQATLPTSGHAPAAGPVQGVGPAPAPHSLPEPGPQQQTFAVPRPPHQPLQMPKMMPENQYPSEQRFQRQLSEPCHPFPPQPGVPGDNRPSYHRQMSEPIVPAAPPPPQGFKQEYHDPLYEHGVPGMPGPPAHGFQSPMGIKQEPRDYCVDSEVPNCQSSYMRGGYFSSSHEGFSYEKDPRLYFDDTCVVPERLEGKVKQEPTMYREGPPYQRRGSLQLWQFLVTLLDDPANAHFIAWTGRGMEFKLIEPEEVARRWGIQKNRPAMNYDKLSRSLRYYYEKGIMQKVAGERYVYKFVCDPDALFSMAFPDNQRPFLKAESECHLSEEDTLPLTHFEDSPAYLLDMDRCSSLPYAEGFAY
# Outline: as §1
# [3] = target: HSF1 (Homo sapiens, UniProt Q00613 1-529); details: protein: recombinant; tags: N-terminal GST; chain copies: 3; dsDNA, one strand shown
# Chain of HSF1 (Q00613 whole entry): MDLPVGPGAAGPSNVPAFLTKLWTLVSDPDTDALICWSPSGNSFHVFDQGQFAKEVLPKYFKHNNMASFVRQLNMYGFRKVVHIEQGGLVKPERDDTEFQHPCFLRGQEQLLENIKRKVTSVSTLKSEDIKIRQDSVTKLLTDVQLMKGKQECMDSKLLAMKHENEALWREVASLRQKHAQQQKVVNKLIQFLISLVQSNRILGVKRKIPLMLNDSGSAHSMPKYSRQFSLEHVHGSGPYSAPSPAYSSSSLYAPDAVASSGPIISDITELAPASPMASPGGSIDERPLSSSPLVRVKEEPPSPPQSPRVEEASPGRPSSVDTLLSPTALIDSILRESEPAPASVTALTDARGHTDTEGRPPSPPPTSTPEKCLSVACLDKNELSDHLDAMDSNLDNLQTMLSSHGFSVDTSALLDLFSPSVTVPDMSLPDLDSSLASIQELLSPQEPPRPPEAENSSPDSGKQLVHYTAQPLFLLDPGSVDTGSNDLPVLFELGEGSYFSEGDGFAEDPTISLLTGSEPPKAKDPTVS
# Outline: as §1
# [4] = target: T2, SPIC (Homo sapiens, UniProt Q8N5J4 1-248); details: protein: recombinant; tags: N-terminal GST; dsDNA, one strand shown
# T2 sequence: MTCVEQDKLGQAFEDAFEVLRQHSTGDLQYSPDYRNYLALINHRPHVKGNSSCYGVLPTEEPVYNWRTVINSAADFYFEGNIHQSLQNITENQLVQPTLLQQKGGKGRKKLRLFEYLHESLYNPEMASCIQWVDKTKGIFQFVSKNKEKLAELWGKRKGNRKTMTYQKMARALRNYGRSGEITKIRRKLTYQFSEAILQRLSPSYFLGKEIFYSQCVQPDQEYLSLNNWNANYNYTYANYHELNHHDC
# Outline: as §1
# [5] = target: ELF4 (Homo sapiens, UniProt Q99607 1-663); details: protein: recombinant; tags: N-terminal GST; dsDNA, one strand shown
# Chain of ELF4 (Q99607 whole entry): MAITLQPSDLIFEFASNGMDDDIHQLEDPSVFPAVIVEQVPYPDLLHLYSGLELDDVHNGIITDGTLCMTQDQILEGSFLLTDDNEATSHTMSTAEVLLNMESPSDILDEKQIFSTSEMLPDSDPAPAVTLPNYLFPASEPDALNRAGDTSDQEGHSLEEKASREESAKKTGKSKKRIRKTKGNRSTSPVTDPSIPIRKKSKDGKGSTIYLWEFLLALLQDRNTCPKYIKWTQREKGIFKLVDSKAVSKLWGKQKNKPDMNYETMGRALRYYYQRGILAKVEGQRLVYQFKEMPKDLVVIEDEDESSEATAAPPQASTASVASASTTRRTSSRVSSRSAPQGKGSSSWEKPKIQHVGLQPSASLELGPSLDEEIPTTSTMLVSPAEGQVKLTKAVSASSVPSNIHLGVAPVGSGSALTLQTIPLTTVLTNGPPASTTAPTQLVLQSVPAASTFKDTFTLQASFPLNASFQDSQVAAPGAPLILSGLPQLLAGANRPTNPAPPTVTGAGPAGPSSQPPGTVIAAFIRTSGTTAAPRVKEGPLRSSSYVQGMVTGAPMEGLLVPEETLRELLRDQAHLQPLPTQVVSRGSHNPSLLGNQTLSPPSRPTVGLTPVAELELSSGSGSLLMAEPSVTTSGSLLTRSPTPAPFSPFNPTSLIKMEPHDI
# Outline: as §1
# [6] = target: T3, ELK4 (Homo sapiens, UniProt P28324-2 1-405); details: protein: recombinant; tags: N-terminal GST; dsDNA, one strand shown
# T3 sequence: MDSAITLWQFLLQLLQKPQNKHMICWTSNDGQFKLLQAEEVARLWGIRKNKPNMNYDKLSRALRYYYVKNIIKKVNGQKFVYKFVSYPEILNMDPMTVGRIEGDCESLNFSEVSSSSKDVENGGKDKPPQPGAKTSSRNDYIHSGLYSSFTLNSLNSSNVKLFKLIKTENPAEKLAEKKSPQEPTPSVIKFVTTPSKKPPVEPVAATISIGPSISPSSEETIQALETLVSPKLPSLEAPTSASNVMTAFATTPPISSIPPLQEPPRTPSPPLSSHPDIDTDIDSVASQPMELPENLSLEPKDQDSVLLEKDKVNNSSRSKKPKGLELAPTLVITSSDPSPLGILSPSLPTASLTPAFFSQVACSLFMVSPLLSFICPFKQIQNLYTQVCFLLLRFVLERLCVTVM
# Outline: as §1
# [7] = target: T4, ETV2 (Homo sapiens, UniProt O00321 1-342); details: protein: recombinant; tags: N-terminal GST; dsDNA, one strand shown
# T4 sequence: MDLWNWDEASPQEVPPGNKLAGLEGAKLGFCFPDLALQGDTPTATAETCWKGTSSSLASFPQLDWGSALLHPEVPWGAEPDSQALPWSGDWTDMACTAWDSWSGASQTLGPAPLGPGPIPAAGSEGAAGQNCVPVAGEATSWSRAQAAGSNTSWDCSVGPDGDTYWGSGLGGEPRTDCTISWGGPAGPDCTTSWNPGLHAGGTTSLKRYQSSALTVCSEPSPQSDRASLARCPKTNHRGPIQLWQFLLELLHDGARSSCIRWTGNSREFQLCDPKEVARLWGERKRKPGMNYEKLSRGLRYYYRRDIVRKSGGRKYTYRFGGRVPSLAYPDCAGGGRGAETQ
# Outline: as §1
# [8] = target: T5, ELF3 (Homo sapiens, UniProt P78545 1-371); details: protein: recombinant; tags: N-terminal GST; dsDNA, one strand shown
# T5 sequence: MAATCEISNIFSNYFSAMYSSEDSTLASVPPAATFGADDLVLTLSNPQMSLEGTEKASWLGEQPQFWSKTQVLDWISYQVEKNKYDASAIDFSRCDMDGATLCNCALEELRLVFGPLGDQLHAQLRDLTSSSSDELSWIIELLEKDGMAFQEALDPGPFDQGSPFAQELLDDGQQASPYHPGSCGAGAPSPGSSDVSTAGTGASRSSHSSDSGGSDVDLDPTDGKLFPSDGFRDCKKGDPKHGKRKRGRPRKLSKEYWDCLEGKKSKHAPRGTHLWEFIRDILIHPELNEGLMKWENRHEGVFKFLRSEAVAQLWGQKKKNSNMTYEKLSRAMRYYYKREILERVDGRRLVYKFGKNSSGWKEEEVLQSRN
# Outline: as §1
# [9] = target: CRX (Homo sapiens, UniProt O43186 1-299); details: protein: recombinant; tags: N-terminal GST; dsDNA, one strand shown
# Chain of CRX (O43186 whole entry): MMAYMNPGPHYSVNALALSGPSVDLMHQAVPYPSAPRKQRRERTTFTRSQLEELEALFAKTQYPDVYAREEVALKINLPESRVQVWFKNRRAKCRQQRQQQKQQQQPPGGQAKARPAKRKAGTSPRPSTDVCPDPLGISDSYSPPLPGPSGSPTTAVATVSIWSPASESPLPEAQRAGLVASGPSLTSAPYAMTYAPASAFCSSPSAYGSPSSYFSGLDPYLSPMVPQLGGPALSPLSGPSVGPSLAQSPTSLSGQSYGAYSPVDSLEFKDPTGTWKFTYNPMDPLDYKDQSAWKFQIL
# Outline: as §1
# [10] = target: ETV1 (Homo sapiens, UniProt P50549 1-477); details: protein: recombinant; tags: N-terminal GST; dsDNA, one strand shown
# Chain of ETV1 (P50549 whole entry): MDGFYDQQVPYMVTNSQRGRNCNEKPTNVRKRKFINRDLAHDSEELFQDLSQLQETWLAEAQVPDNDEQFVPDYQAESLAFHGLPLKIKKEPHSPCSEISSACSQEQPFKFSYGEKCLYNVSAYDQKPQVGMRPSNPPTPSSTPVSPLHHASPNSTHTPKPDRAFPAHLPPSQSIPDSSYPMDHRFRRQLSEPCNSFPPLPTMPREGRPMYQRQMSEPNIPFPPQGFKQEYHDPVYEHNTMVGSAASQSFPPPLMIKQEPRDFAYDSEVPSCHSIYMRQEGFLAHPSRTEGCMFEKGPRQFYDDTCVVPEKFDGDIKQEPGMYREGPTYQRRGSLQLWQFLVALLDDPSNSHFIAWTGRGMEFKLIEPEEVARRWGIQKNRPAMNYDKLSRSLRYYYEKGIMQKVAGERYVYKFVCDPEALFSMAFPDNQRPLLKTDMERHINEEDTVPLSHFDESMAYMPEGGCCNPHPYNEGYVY
# Outline: as §1
# [11] = target: T6, ERF (Homo sapiens, UniProt P50548 1-548); details: protein: recombinant; tags: N-terminal GST; dsDNA, one strand shown
# T6 sequence: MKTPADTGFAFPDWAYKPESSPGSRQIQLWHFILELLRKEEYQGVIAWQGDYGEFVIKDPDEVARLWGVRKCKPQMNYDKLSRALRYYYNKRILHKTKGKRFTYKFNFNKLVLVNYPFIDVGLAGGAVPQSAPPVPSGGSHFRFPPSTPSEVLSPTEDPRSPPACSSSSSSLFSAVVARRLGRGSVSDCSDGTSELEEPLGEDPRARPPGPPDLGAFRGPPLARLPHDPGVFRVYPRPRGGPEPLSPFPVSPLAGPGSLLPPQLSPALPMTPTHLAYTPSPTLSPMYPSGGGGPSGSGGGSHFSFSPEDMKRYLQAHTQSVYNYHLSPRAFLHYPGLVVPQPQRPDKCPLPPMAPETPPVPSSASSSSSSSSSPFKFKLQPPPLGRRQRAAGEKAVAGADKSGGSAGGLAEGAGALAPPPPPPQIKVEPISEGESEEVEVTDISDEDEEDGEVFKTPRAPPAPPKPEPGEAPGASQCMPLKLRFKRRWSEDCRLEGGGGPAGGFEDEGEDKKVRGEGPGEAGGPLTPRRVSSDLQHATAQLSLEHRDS
# Outline: as §1
# [12] = target: T7, ETV3L (Homo sapiens, UniProt Q6ZN32 1-361); details: protein: recombinant; tags: N-terminal GST; dsDNA, one strand shown
# T7 sequence: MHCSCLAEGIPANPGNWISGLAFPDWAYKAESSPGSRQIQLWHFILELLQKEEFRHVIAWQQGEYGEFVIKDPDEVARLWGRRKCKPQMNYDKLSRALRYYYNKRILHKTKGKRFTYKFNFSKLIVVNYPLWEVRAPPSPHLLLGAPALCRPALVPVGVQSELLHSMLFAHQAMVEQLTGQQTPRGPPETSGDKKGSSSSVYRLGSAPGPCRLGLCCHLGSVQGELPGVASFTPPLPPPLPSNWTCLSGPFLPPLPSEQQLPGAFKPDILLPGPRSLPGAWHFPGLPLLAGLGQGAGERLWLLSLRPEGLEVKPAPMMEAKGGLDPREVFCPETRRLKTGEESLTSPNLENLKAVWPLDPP
# Outline: as §1
# [13] = target: T8, ETS2 (Homo sapiens, UniProt P15036 1-469); details: protein: recombinant; tags: N-terminal GST; dsDNA, one strand shown
# T8 sequence: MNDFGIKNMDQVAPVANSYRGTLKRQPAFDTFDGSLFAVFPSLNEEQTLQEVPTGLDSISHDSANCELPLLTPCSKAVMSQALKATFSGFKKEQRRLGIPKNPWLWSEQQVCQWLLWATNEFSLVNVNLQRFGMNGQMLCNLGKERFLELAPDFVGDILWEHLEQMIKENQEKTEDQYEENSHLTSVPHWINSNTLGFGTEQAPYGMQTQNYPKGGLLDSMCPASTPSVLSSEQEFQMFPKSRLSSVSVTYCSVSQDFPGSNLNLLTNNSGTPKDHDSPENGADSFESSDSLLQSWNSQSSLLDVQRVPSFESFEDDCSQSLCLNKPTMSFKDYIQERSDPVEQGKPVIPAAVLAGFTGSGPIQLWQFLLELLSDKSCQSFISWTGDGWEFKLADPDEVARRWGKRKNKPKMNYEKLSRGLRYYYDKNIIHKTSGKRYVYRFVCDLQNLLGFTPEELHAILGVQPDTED
# Outline: as §1
# [14] = target: T9, SPDEF (Homo sapiens, UniProt O95238 1-335); details: protein: recombinant; tags: N-terminal GST; dsDNA, one strand shown
# T9 sequence: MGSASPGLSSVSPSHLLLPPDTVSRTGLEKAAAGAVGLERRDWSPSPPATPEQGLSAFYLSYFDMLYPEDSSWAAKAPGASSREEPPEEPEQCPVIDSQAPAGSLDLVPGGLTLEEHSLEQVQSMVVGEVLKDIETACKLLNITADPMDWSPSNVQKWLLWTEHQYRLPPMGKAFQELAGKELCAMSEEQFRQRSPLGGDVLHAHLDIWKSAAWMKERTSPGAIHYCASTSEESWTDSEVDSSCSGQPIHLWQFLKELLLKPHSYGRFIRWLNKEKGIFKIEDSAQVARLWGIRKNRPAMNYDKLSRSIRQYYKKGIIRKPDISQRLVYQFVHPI
# Outline: as §1
# [15] = target: T10, ETV7 (Homo sapiens, UniProt Q9Y603 1-341); details: protein: recombinant; tags: N-terminal GST; dsDNA, one strand shown
# T10 sequence: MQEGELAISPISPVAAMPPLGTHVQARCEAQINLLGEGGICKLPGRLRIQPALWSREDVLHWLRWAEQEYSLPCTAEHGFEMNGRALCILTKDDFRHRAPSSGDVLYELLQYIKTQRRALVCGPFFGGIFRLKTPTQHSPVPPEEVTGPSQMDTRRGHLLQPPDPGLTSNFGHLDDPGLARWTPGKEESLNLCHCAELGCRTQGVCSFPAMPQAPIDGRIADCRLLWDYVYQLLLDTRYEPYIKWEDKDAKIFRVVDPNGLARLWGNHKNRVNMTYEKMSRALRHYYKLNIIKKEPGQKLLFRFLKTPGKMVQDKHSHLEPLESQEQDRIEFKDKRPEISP
# Outline: as §1
# [16] = target: T11, ELF5 (Homo sapiens, UniProt Q9UKW6-2 1-255); details: protein: recombinant; tags: N-terminal GST; dsDNA, one strand shown
# T11 sequence: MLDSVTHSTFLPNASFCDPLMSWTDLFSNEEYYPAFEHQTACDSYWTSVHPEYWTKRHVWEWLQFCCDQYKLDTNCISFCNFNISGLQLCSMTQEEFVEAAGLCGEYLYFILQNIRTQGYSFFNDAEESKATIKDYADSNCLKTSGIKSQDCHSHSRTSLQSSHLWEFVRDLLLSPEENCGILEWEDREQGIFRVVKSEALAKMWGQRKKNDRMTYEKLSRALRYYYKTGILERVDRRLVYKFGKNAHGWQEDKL
# Outline: as §1
# [17] = target: T12, ETV3 (Homo sapiens, UniProt P41162-2 1-143); details: protein: recombinant; tags: N-terminal GST; dsDNA, one strand shown
# T12 sequence: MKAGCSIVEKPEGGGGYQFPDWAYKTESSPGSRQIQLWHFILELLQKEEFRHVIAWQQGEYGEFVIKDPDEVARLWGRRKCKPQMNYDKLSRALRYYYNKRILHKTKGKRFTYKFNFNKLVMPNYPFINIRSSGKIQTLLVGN
# Outline: as §1
# [18] = target: ETV6 (Homo sapiens, UniProt P41212 1-452); details: protein: recombinant; tags: N-terminal GST; dsDNA, one strand shown
# Chain of ETV6 (P41212 whole entry): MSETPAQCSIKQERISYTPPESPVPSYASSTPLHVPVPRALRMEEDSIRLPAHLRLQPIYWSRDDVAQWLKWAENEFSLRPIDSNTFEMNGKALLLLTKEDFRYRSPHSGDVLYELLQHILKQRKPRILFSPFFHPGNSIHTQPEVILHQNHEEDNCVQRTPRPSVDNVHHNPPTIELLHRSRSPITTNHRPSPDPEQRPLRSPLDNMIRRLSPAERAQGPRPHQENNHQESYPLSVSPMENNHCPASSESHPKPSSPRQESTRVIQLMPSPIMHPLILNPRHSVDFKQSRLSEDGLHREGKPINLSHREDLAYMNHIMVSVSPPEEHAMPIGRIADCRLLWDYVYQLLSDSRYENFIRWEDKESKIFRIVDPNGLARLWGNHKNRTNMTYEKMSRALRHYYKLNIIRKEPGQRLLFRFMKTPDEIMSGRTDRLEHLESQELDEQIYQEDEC
# Outline: as §1
sequence,measurement,setting,value
AACGCT,binding signal,[1],"1.18 fold enrichment (6-mer frequency, TF over GST control)"
same,binding signal,[2],"1.23 fold enrichment (6-mer frequency, TF over GST control)"
same,binding signal,[3],"1.06 fold enrichment (6-mer frequency, TF over GST control)"
same,binding signal,[4],"1.26 fold enrichment (6-mer frequency, TF over GST control)"
same,binding signal,[5],"1.27 fold enrichment (6-mer frequency, TF over GST control)"
same,binding signal,[6],"1.22 fold enrichment (6-mer frequency, TF over GST control)"
same,binding signal,[7],"1.24 fold enrichment (6-mer frequency, TF over GST control)"
same,binding signal,[8],"1.14 fold enrichment (6-mer frequency, TF over GST control)"
same,binding signal,[9],"1.17 fold enrichment (6-mer frequency, TF over GST control)"
same,binding signal,[10],"1.2 fold enrichment (6-mer frequency, TF over GST control)"
same,binding signal,[11],"1.26 fold enrichment (6-mer frequency, TF over GST control)"
same,binding signal,[12],"1.15 fold enrichment (6-mer frequency, TF over GST control)"
same,binding signal,[13],"1.13 fold enrichment (6-mer frequency, TF over GST control)"
same,binding signal,[14],"1.2 fold enrichment (6-mer frequency, TF over GST control)"
same,binding signal,[15],"1.24 fold enrichment (6-mer frequency, TF over GST control)"
same,binding signal,[16],"1.19 fold enrichment (6-mer frequency, TF over GST control)"
same,binding signal,[17],"1.24 fold enrichment (6-mer frequency, TF over GST control)"
same,binding signal,[18],"1.27 fold enrichment (6-mer frequency, TF over GST control)"

# Reference: publication PMC7862700, “An all-to-all approach to the identification of sequence-specific readers for epigenetic DNA modifications on cytosine”
